# Data from PubChem BioAssay AID1851 (National Center for Advancing Translational Sciences (NCATS), 2009).
# Out of some 16,000 compounds screened, about 5,700 (36%) were called active. Inconclusive results (about 24%) are left out. Calls come from the whole dose curve; as a rule, active = well fitted curve in the direction sought with a large enough effect; inconclusive = small, poorly fitted or top-dose-only effect, or effect the other way; inactive = no such curve, though single readings can be large or run the other way. This is one part of the list.
# Molecular target: Cytochrome P450 1A2 (Homo sapiens) (UniProt P05177)
# Test: Cytochrome panel assay with activity outcomes
# Conditions: recombinant CYP, pro-luciferin dealkylation, luminescence, p450-cyp1a2; series mostly up to 57.1 µM
# % is set by controls: 0 for no effect and ±100 for the full control effect.
# Chain of Cytochrome P450 1A2 (Homo sapiens) (P05177 whole entry, looked up): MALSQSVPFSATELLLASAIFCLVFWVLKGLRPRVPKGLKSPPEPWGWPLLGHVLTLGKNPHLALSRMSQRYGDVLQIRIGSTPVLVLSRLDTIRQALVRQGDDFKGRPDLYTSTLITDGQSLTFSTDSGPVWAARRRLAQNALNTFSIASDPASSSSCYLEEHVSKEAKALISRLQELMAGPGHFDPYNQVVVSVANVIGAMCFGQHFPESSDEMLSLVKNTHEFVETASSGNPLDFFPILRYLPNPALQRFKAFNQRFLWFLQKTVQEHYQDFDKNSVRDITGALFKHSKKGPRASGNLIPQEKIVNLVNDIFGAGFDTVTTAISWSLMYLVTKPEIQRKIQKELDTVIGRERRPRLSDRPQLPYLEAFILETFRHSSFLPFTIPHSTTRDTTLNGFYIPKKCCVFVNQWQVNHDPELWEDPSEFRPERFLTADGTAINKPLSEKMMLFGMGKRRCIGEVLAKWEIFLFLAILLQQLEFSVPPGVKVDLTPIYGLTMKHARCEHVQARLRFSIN
SMILES,AC50,"activity, negative = inhibition"
COc1cc(Br)c(C(C)NC(=O)c2cccc(Br)c2)cc1OC (stereo not drawn),12.6 µM (active),–
Cc1cc(Nc2ccc(Cl)cc2)nc(N)n1,10 µM (active),–
Fc1ccc(Nc2ncnc3ccc(-c4ccoc4)cc23)cc1,1 µM (active),–
Cc1cc(CNC(=O)[C@H]2C[C@@H]2[C@H](NP(=O)(c2ccccc2)c2ccccc2)c2ccccc2)nn1C,inactive,–
CC1CCN(CC(=O)Nc2cccc([N+](=O)[O-])c2)CC1,inactive,–
O=C(COc1ccc(Br)cc1)Nc1ccc([N+](=O)[O-])cn1,2 µM (active),–
N#Cc1cccc(-c2cc(NCc3ccccc3)ncn2)c1,1 µM (active),–
COc1cc2c(c(O)c1OC)C(=O)C(OC)CCC2 (stereo not drawn),12.6 µM (active),–
Cc1ccc(C)c(CN2C(=O)C3CCCN3c3ccc(C#N)cc32)c1 (stereo not drawn),12.6 µM (active),–
O=C(c1ccccc1Nc1ccc(SC(F)F)cc1)N1CCCCC1,14.1 µM (active),–
CCNC(=S)NNC(=O)c1cc(C)on1,inactive,–
COc1ccc(/C=C(/C#N)C(=O)Nc2cc(C)ccc2C)cc1C(=O)O,inactive,–
C[C@@H]1CC[C@H]2C(=O)N3[C@@H](CC[C@@H](C)[C@@H]3c3ccc(Br)cc3)C(=O)N2[C@@H]1c1ccc(Br)cc1,–,-18.2% [at 11.4 µM] (inactive)
C[C@@](N)(C(=O)O)c1ccc(C(=O)O)cc1,inactive,–
O=C(O)CCC(=O)CCC(=O)c1ccccc1,inactive,–
Cc1ccnc(NCn2nnc3ccccc32)c1,28.2 µM (active),–
CCNc1ncc2nc(-c3ccc(Cl)cc3)c(=O)n(C)c2n1,0.398 µM (active),–
CN(C)c1ccnc(-c2cccc(NS(C)(=O)=O)c2)n1,1.58 µM (active),–
O=C1c2cccc3c(Cl)ccc(c23)C(=O)N1O,3.16 µM (active),–
CCOc1cccc(/C(O)=C2/C(=O)C(=O)N(Cc3cccnc3)C2c2ccco2)c1 (stereo not drawn),inactive,–
NCCNS(=O)(=O)c1cccc2cnccc12,inactive,–
NC(N)=NC[C@@H]1COC2(CCCCC2)O1,inactive,–
COCCNc1ccnc(-c2cccc(NS(C)(=O)=O)c2)n1,2 µM (active),–
CCOc1cc(/C=C2/NC(=O)N(CC(=O)Nc3cccc(C)c3)C2=O)ccc1OC,inactive,–

SMILES,AC50,"activity, negative = inhibition"
COc1ccc(Cc2nnc(NC(=O)Cn3cnc4c3c(=O)n(C)c(=O)n4C)s2)cc1OC,inactive,–
N=C(N)SCc1cccc(-c2nc3ccccc3c(=O)o2)c1,–,-10.3% [at 2.29 µM] (inactive)
Cc1nc2cnc(N3CCN(C)CC3)nc2n(CCc2ccccc2)c1=O,10 µM (active),–
CN(C)CCC[C@@]1(c2ccc(F)cc2)OCc2cc(C#N)ccc21,inactive,–
Cc1ccc(NC(=O)CSc2nnc(-c3ccncc3)o2)cc1,inactive,–
Cc1ccc(Oc2nn[nH]n2)cc1,inactive,–
O=c1c2c(nc3c(-c4ccccc4)c[nH]n13)CCC2,5.62 µM (active),–
FC(F)(F)c1nc(-c2ccncc2)ncc1-c1nnnn1-c1ccccc1,25.1 µM (active),–
COc1ccc2oc(-c3ccc(C)c(NC(=O)CSc4ccc(Cl)cc4)c3)nc2c1,3.16 µM (active),–
CN[C@@H]1[C@H](O[C@@H]2O[C@H](CO)[C@@H](N)[C@H](O)[C@@H]2O)O[C@H]2C[C@@H](N)[C@@H](O[C@H]3[C@@H](O)[C@H](O)[C@H](N)C[C@@H]3N)O[C@H]2[C@H]1O,–,-8.22% [at 25.6 µM] (inactive)
CCCOc1ccccc1-c1nc2n[nH]nc2c(=O)[nH]1,3.98 µM (active),–
COc1ccccc1NC(=O)N1CCC(c2nnc(SCC(N)=O)n2C)CC1,inactive,–
CCC(O)CNc1nc(-n2nc(C)cc2C)nc2sc3c(c12)CC(C)(C)OC3 (stereo not drawn),14.1 µM (active),–
CCN(CC)c1ccc2cc(C(C)=O)c(=O)oc2c1,0.891 µM (active),–
COc1ccc(COC(=O)N/N=C2/C[C@@H](O)[C@@H](O)[C@@H]3[C@H]4C(=O)N(c5ccc(F)cc5F)C(=O)[C@@H]4CC[C@H]23)cc1,–,-6.28% [at 11.4 µM] (inactive)
C[C@@H]1CN2[C@H](c3ccc(Br)cc3)[C@H](C)CC[C@H]2C(=O)O1,–,-6.13% [at 11.4 µM] (inactive)
CCn1c(SCC(=O)Nc2ccccc2C(=O)OC)nnc1-c1ccc(N)cc1,14.1 µM (active),–
O=Nc1ccc(NOC(=O)c2ccc(Br)cc2)cc1,inactive,–
COC(=O)C/C=C\[C@@H](C)[C@@H](/C=N\OC[C@@H]1O[C@H](c2ccccc2)C=C[C@@H]1Oc1ccc(OC)cc1)NS(=O)(=O)c1ccc(C)cc1,–,-1.03% [at 11.4 µM] (inactive)
CCc1nnc(NC(=O)c2c(C)nn(-c3ccccc3)c2Cl)s1,7.08 µM (active),–
CCc1ccc(C(C(=O)NCc2ccc(OC)cc2)N(CCOC)C(=O)Cc2cccs2)cc1 (stereo not drawn),inactive,–
COc1ccccc1NC(=S)NCCc1ccccc1,12.6 µM (active),–
COC(=O)[C@@]1(Cc2ccc(F)cc2)[C@H]2c3cc(C(=O)N4CCCC4)n(Cc4ccc(OC(F)(F)F)cc4)c3C[C@H]2CN1C(=O)c1ccccc1,inactive,–
FC(F)(F)c1cccc(-c2nc3nc(Cl)c(Cl)nc3[nH]2)c1,0.398 µM (active),–

SMILES,AC50,"activity, negative = inhibition"
COc1ccc2[nH]cc(CCNc3ncncc3-c3ccccc3C)c2c1,0.631 µM (active),–
COc1ccc(C[C@@H]2c3cc(OC)c(OC)cc3CC[N@+]2(C)CCC(=O)OCCCCCOC(=O)CC[N@@+]2(C)CCc3cc(OC)c(OC)cc3[C@H]2Cc2ccc(OC)c(OC)c2)cc1OC,inactive,–
CN1CCN(CCCNC(=O)C2CCN(c3nnc(-n4cccc4)s3)CC2)CC1,inactive,–
COc1ccc(N2C(=O)CCC(C(=O)O)C2c2ccc(F)cc2)cc1 (stereo not drawn),inactive,–
C=CCn1c(SCC(=O)Nc2c(C)n(C)n(-c3ccccc3)c2=O)nc2sc(C)c(-c3ccccc3)c2c1=O,inactive,–
CCN1C(=O)/C(=C2\SC(=S)N(CCCOC)C2=O)c2ccccc21,1.58 µM (active),–
O=C(Nc1ccc(Cl)cc1)N1CCc2[nH]c3ccccc3c2C1,3.55 µM (active),–
CS(=O)(=O)Nc1cccc(-c2cncnc2NCc2ccccc2)c1,25.1 µM (active),–
O=C1C[C@H](c2ccccc2)[C@@H](c2ccc(Br)cc2)O1,–,-6.17% [at 11.4 µM] (inactive)
CCCC[C@@H]1CN2[C@H](c3ccc(Br)cc3)[C@@H](C)CC[C@H]2C(=O)O1,–,-6.09% [at 11.4 µM] (inactive)
COc1cccc(N(CC(=O)Nc2cccc(C(C)=O)c2)S(C)(=O)=O)c1,inactive,–
CCNC(=S)NNC(=O)c1cc(C2CC2)nc2ccccc12,8.91 µM (active),–
O=C1CSC2(CCN(CCCN3c4ccccc4Sc4ccc(Cl)cc43)CC2)N1,3.16 µM (active),–
CN(C)CCCN1CC(C(=O)O)CC1=O (stereo not drawn),inactive,–
CC(C)NC(=O)C(C)n1cccc1C(=O)c1ccccc1 (stereo not drawn),25.1 µM (active),–
Cc1ccc(-c2csc(C(C#N)=C3CCCC3)n2)cc1,3.55 µM (active),–
O=C(c1cc(C(F)(F)F)cc(C(F)(F)F)c1)N1CCC[C@@]2(CCN(Cc3ccccc3)C2)C1,25.1 µM (active),–
Nc1ccn([C@H]2O[C@@H](COP(=O)(O)O)[C@@H](O)[C@H]2O)c(=O)n1,–,-23.3% [at 11.4 µM] (inactive)
COc1cc(CNCc2ccccn2)ccc1OCc1ccc(Cl)cc1Cl,0.316 µM (active),–
CCOc1ccc(C(=O)Nc2ccc(Cl)cn2)cc1Cl,1.26 µM (active),–
c1ccc(CNc2nc(-c3ccc4c(c3)OCO4)nc3ccccc23)cc1,0.501 µM (active),–
O=C1c2ccccc2C(=O)N1CC(=O)N1c2ccccc2CCc2ccccc21,inactive,–
CN1CCN(CC(=O)N2c3ccccc3Sc3cc4ccccc4cc32)CC1,–,-21.6% [at 2.29 µM] (inactive)
CCCCc1c2ccccc2nc2[nH]c3ccccc3c12,0.2 µM (active),–

SMILES,AC50,"activity, negative = inhibition"
CO[C@@H]1COC(=O)C/C=C\[C@@H](C)[C@H](OC)COC(=O)[C@H](COCc2ccccc2)NC(=O)C/C=C\[C@H]1C,–,-0.402% [at 11.4 µM] (inactive)
CC(=O)N1c2ccc(S(=O)(=O)CCC(=O)O)cc2CC1C (stereo not drawn),inactive,–
CN(C)C(=O)CN(c1ccc2c(c1)OCO2)S(C)(=O)=O,inactive,–
O=C(COC(=O)c1cccnc1Nc1cccc(C(F)(F)F)c1)NCc1ccc2c(c1)OCO2,3.55 µM (active),–
COc1ccccc1N1CCN(Cc2cc(=O)n3ccsc3n2)CC1,inactive,–
CCCNC(=O)OC[C@@H]1O[C@H](CCO/N=C(\C)CCC(=O)OC[C@@H]2O[C@H](c3ccccc3)C=C[C@@H]2Oc2ccc(OC)cc2)C=C[C@@H]1Oc1ccc(OC)cc1,–,-2.5% [at 11.4 µM] (inactive)
OC[C@@H]1NC[C@@H](O)[C@@H](O)[C@H]1O,inactive,–
O=C(NCc1cccnc1)C1COc2ccccc2O1 (stereo not drawn),15.8 µM (active),–
Cc1noc(C)c1-c1cc(N(C)Cc2ccco2)ncn1,3.16 µM (active),–
COCCN=C1Sc2nc3c(C)cccc3cc2CN1Cc1ccco1,0.631 µM (active),–
COC(=O)C1(Cc2ccccc2)C2c3cc(C(=O)N4CCCC4)n(Cc4ccc(OC(F)(F)F)cc4)c3CC2CN1C(=O)c1ccccc1 (stereo not drawn),inactive,–
CCOC(=O)c1c(-c2ccccc2)cn2ccccc12,0.501 µM (active),–
NC(N)=N[C@@H]1C(O)[C@H](N=C(N)N)[C@@H](O)C(O)[C@H]1O (stereo partly drawn),–,-4.87% [at 2.29 µM] (inactive)
O=C(c1cccc(F)c1)N1CCC2(CC1)CCN(c1ccccc1)CC2,15.8 µM (active),–
CN(C)C(=O)Oc1cccc([N+](C)(C)C)c1,inactive,–
c1cc2c(cc1C(N1CCNCC1)N1CCNCC1)OCO2,–,-3.03% [at 2.29 µM] (inactive)
C[C@@](N)(Cc1ccc(O)cc1)C(=O)O,inactive,–
NC[C@H]1O[C@H](n2cnc3c(N)ncnc32)C[C@@H]1O,–,-9.51% [at 11.4 µM] (inactive)
CC1=NN(C(=O)c2ccncc2)C(=O)[C@@H]1N=Nc1ccc2ccccc2c1,0.158 µM (active),–
CC1CCc2c(C(=O)Nc3nccs3)csc2C1 (stereo not drawn),1 µM (active),–
O=C(CNc1cccc(Cl)c1)c1ccc(Cl)cc1,3.16 µM (active),–
